This is a sample that favours compounds with a hit; in the whole collection about 6.7% have one here.
KB-V1 MDR tox: KB-V1 MDR subline cytotoxicity; Potency, µM (top dose mostly 46.1 µM), hits mostly cytotoxic; KB-V1 MDR cells viability, CellTiter-Glo, 72 h; 3.4% of 400,000 active; further: on the % scale 0 is the no-effect control and ±100 the full control effect; nearly all actives have a fitted effect of over 60% in size
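Cytotoxicity toward P-gp-expressing KB-V1 cells was determined as loss of CellTiter-Glo luminescence after 72 h at 37 degrees C. Compounds were tested in quantitative HTS format across a concentration range, with curves fitted to normalized data.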
KB-3-1 cytotox: kills parental KB-3-1 adenocarcinoma cells; Potency, µM (titrated, usually from 46.1 µM), most hits filed as cytotoxic; AID 1347075; 1.4% of 400,000 active; KB-3-1 viability, CellTiter-Glo ATP luminescence, 72 h; further: on the % scale 0 is the no-effect control and ±100 the full control effect; nearly all actives have a fitted effect of over 60% in size
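Parental KB-3-1 adenocarcinoma cells in phenol-red-free DMEM with 10% FBS were pin-treated with compounds at several concentrations, incubated 72 h at 37 °C, and viability read by CellTiter-Glo luminescence; concentration-effect curves were fitted after normalization.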
MCF10A rerep: DNA re-replication induction in MCF 10a cells | AID 624296 | Potency, µM (doses to about 46.1 µM), inactives show at the highest dose activity, positive = re-replication, hits mostly activators | 2.9% of 350,000 active | MCF 10A DNA re-replication, Hoechst nuclear intensity, 48 h; further: % of control where 0% means no effect; nearly all actives have a fitted effect of over 50% in size
SW480 rereplic: inducers of DNA re-replication in SW480 colon cancer cells; SW480 DNA re-replication, Hoechst DNA content imaging, 48 h; Potency, µM (top dose mostly 46.1 µM), inactives show at the top dose re-replication activation, hits mostly activators; 1.8% of 340,000 active; further: % of control where 0% means no effect; nearly all actives have a fitted effect of over 55% in size
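Cells (250 per well) received 23 nL compound or DMSO by pin tool and were kept 48 hr at 37 C, 5% CO2. Nuclei were then stained with Hoechst for 40 min and scanned for DNA content.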
PINK1 expr mod: changes PINK1 expression | PINK1 immunofluorescence, high-content cytometry, 24 h | Potency, µM (series often up to 76.6 µM), inactives show at the top dose activation (PINK1 increase), actives largely listed as activators | 0.2% of 410,000 active; active means well fitted activation curve with a large enough effect; inconclusive means small, poorly fitted or top-dose-only effect; cell line not stated here; further: % of control where 0% means no effect; nearly all actives have a fitted effect of over 65% in size
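Readout is PINK1 immunofluorescence, quantified alongside mitochondrial, cell and nuclear markers by laser-scanning microplate cytometry. Cells from a stable line were exposed to compound titrations (5 concentrations) for 24 hours, with CCCP controls.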
* = called active by the depositor; i = inactive; ? = inconclusive; / = not tested or not shown; ! = a repeat was not active; [ ] = remark or other dose. Unless noted, the call rests on the fitted dose curve; in most records, active means well fitted curve in the direction sought with a large enough effect; inconclusive means small, poorly fitted or top-dose-only effect, or another doubt; inactive means no such curve, though single readings can be large; an effect the other way counts as inactive or inconclusive. Potency means the concentration at half of the fitted maximal effect.

SMILES	KB-V1 MDR tox	KB-3-1 cytotox	MCF10A rerep	SW480 rereplic	PINK1 expr mod
CCc1ccc(N2C(=O)NC(=O)/C(=C\C=C\c3ccco3)C2=O)cc1	?	?	23µM*	18µM*	0%
COc1ccc(-n2c(/C=C\c3ccccc3F)nc3ccccc3c2=O)c(OC)c1	i	i	/	/	1%
COCCCn1c(N)c(C(=O)NCc2ccco2)c2nc3ccccc3nc21	i	i	16µM*	18µM*	1%
COc1ccc(CN2CCN(C(=O)COc3cccc(C)c3)CC2)c(OC)c1	2.3µM*	i	19%	?	-1%
COCCCn1c(N)c(C(=O)OC(C)COC)c2nc3ccccc3nc21 (stereo unspecified)	?	i	5%	3%	4%
COc1cc(C(=O)NN=Cc2ccc(N(CCCl)CCCl)cc2)cc(OC)c1OC	i	16µM*	16µM*	18µM*	9%
CCOC(=O)[C@]12Cc3cc(OC)ccc3[C@H]1N(Cc1ccccc1)C(=O)c1cc(OC)ccc12	i	?	/	/	-1%
O=C(CCl)c1ccc(O)c(O)c1	i	i	/	/	0%
COC1C(O)C(C)O[C@@H](OC2CC[C@@]3(C)C4CC[C@]5(C)C(C6=CC(=O)OC6)CC[C@@]5(O)C4CC[C@@H]3C2)C1O (stereo partly specified)	/	/	/	/	-2%
CC(=NCc1ccc(F)cc1)c1c(O)n(C)c(=O)n(C)c1=O	?	5.8µM*	?	-15%	-1%
CCCNc1oc(-c2cccc3ccccc23)nc1C#N	i	i	?	-7%	3%[38.3 µM]
Cc1ccccc1-n1c(/C=C/c2ccccn2)nc2ccccc2c1=O	?	i	18µM*	27%	1%
CC(C)n1c(/C=C/[C@@H](O)C[C@@H](O)CC(=O)O)c(-c2ccc(F)cc2)c2ccccc21	18µM*	15µM*	6%	3%	8%
COC(=O)C1=C(c2ccc(OCc3ccccc3)cc2)C[C@@H]2CC[C@H]1N2C(=O)NCc1ccccc1OC	?	21µM*	/	/	0%
CCC12CN3CC(CC)(CN(C1)C3c1c(C)[nH]c(=O)[nH]c1=O)C2=O (stereo unspecified)	?	i	/	/	0%
COc1ccc(C(=O)CC(c2ccc(OC)c(OC)c2)c2c(O)c3ccccc3oc2=O)cc1OC (stereo unspecified)	i	i	/	/	0%
CC(=O)OC12COC1CC(O)C1(C)C(=O)C(O)C3=C(C)C(O)CC(O)(C(OC(=O)c4ccccc4)C21)C3(C)C (stereo unspecified)	i	0.52µM*	0.82µM*	8.2µM*	-1%
CCOC(=O)[C@]12Cc3cc(Cl)ccc3[C@H]1N(Cc1ccccc1)C(=O)c1cc(OC)ccc12	7.3µM*	2.6µM*	/	/	-1%
CC[C@]1(C(=O)OC)[C@H]2C(=O)N(Cc3ccccc3)C(=O)[C@H]2[C@H]2CN=C(SCc3ccc(C(=O)OC)cc3)N21	i	?	-2%	?	2%
Cc1cccc(C2=NCC(=O)N(CC(=O)NCc3ccco3)c3sc4c(c32)CCCC4)c1	23µM*	i	-1%	1%	3%[38.3 µM]
COc1cc(OC)c(/C=C2\C(=O)Nc3ccccc32)c(OC)c1	8.2µM*	4.1µM*	5.2µM*	12µM*	3%
CN1/C(=C\C=C2C(=O)NC(=S)NC2=O)C(C)(C)c2ccccc21	?	?	9%	9%	35µM*
CN1C(=O)C(Cc2ccc(OCc3ccccc3)cc2)C(=O)N(C)C1=O	i	i	3%	-6%	0%
O=C1CN(O)C(c2ccccc2Cl)=c2cc(Br)ccc2=N1	i	i	23µM*	-1%	1%
COc1cc2c(cc1O)[C@@H]1Cc3ccc(OC)c(O)c3CN1CC2	7.3µM*	5.8µM*	?	?	8%
SMILES	KB-V1 MDR tox	KB-3-1 cytotox	MCF10A rerep	SW480 rereplic	PINK1 expr mod
O=C1NC2C(=CC(O)C(O)C2O)c2cc3c(cc21)OCO3 (stereo unspecified)	2.3µM*	3.3µM*	?	23%	-7%
C[C@]12CCC(=O)C=C1CC[C@@H]1[C@@H]2CC[C@@]2(C)[C@H]1CC[C@]2(C)O	?	i	?	-10%	0%
COc1ccc(-c2nc(CN3C(=O)CN=C(c4ccccc4)c4ccccc43)c(C)o2)cc1	?	15µM*	/	/	0%
CCSc1nc2n(n1)C(c1ccc(Cl)cc1Cl)C(C(=O)Nc1ccccc1C)=C(C)N2 (stereo unspecified)	i	i	/	/	?
Cn1cc(Br)c(C(=O)Nc2ccc3c(C(F)(F)F)cc(=O)oc3c2)n1	i	i	1%	?	1%
COC(=O)[C@@H]1[C@@H](C(=O)OC)C2(c3ccccc3-c3ccccc32)N(c2ccc(Cl)cc2)N1C#N	?	?	7.1µM*	9.2µM*	0%
Cc1ccc(-n2c(O)c(C=Nc3ccccc3N)c(=O)[nH]c2=O)cc1C	i	i	11%	-11%	2%
CCOC(=O)[C@]12Cc3cc4ccccc4cc3[C@H]1N(Cc1ccccc1)C(=O)c1ccccc12	?	5.2µM*	/	/	-1%
O=C(Nc1ccc(Cl)cc1)Nc1ccc(Cl)c(Cl)c1	21µM*!	?	?	?	?
CCOc1cccc(=NC2CCCCC2)c2c(C)n(C)c(C)c12	?	18µM*	-1%	3%[9.22 µM]	16µM*
C[N+]1([O-])[C@H]2CC[C@H]1CC(OC(=O)[C@@H](CO)c1ccccc1)C2 (stereo partly specified)	/	/	6%	0%	/
COc1ccc(OCC(=O)N2CCN(Cc3c[nH]c4ccccc34)CC2)cc1	16µM*	i	15%	-3%	6%
CN1C(=O)[C@@H](NC(=O)c2cc3ccccc3[nH]2)N=C(c2ccccc2)c2ccccc21	/	/	-1%	?	/
Cc1ccccc1NC(=O)Cc1nc(COC(=O)Cc2ccccc2)cs1	?	i	7%	-15%	-1%
COc1ccc(-c2ccc(OC)c(OC)c2OC)cc1	?	?	4.6µM*	3.7µM*	5%
CN(C)c1ccc(N=Nc2ccccc2)cc1	?	?	/	/	1%
CCC(C)C(=O)N[C@@H](c1ccccc1)[C@@H](O)C(=O)O[C@H]1C[C@@]2(O)[C@@H](OC(=O)c3ccccc3)C3[C@](C)(C(=O)[C@H](OC(C)=O)C(=C1C)C2(C)C)[C@@H](O)C[C@H]1OC[C@@]31OC(C)=O (stereo partly specified)	i	0.0065µM*	73%	1.6µM*	9%
CCCCN1C(=O)/C(=C/C=C/c2ccco2)C(=O)NC1=S	i	i	-8%	-6%	1%
COC(=O)[C@@H]1[C@@H]2C[C@H]3c4[nH]c5cc(OC)ccc5c4CCN3C[C@@H]2C[C@H](OC(=O)/C=C\c2cc(OC)c(OC)c(OC)c2)[C@H]1OC	/	/	11%[20.6 µM]	10%[20.6 µM]	/
Clc1ccccc1CNc1nc2ccccc2n2cnnc12	i	i	-2%	0%	?
CC(C(=O)c1c[nH]c2ccccc12)N1CCOCC1 (stereo unspecified)	i	i	9%	?	1%
CCCC(C)C1(CC)C(=O)NC(=O)NC1=O (stereo unspecified)	/	/	3%	-4%	/

Screens as filed in PubChem BioAssay.
